Test results taken from PubChem BioAssay (NCI).
About 83,000 compounds went through this panel and 20% of them were active in at least one assay; those are over-represented in the sample as a whole.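 96-well plates, one dose, 48 hours. Percent growth reported; active if below 10.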 Calls of active or inactive are those of the source.

Tests used:
Assay in all cases: NCI-60 one-dose screen, 48 h (100 = growth as untreated, 0 = no growth, -100 = all killed)
Details in all cases: 10 µM
SK-MEL-2 melanoma = system: SK-MEL-2 melanoma
EKVX NSCLC = system: EKVX NSCLC
SN12C renal = system: SN12C renal
UO-31 renal = system: UO-31 renal
TK-10 renal = system: TK-10 renal
ACHN renal = system: ACHN renal
CAKI-1 renal = system: CAKI-1 renal
A498 renal = system: A498 renal
CCRF-CEM leukemia = system: CCRF-CEM leukemia
MOLT-4 leukemia = system: MOLT-4 leukemia

Measured: growth

CCOC(=O)c1cc2c(n1Cc1ccccc1)-c1oncc1CC2
inactive: SK-MEL-2 melanoma 85.7% | EKVX NSCLC 77% | SN12C renal 98.6% | UO-31 renal 25.4% | TK-10 renal 101% | ACHN renal 82.1% | CAKI-1 renal 36.5% | A498 renal 48.4% | CCRF-CEM leukemia 53.1% | MOLT-4 leukemia 25.2%

CCN(CC)CC(O)Cc1ccc(OC)cc1 (stereo unspecified)
inactive: SK-MEL-2 melanoma 96% | EKVX NSCLC 98.7% | SN12C renal 104% | UO-31 renal 103% | TK-10 renal 96.5% | ACHN renal 108% | CAKI-1 renal 101% | CCRF-CEM leukemia 98.9% | MOLT-4 leukemia 95.7%

CCN(CC)CCCOC(=O)Nc1ccccc1Cl
inactive: SK-MEL-2 melanoma 101% | EKVX NSCLC 108% | SN12C renal 102% | UO-31 renal 91.7% | TK-10 renal 98.9% | ACHN renal 108% | CAKI-1 renal 104% | CCRF-CEM leukemia 88.4% | MOLT-4 leukemia 98%

CCOC(=O)c1c(Cl)c2c(n1Cc1cccc(OC)c1)-c1oncc1CC2
active: UO-31 renal -1.88% | CAKI-1 renal 7.94%
inactive: SK-MEL-2 melanoma 27.8% | EKVX NSCLC 56.4% | SN12C renal 42.7% | TK-10 renal 54.7% | ACHN renal 44.8% | CCRF-CEM leukemia 15.8% | MOLT-4 leukemia 25.9%

Cc1ccc(NS(=O)(=O)c2ccccc2)c(NS(=O)(=O)c2ccccc2)c1
inactive: SK-MEL-2 melanoma 98.6% | EKVX NSCLC 93.8% | SN12C renal 90.4% | UO-31 renal 69.4% | TK-10 renal 112% | ACHN renal 94.3% | CAKI-1 renal 93.2% | A498 renal 115% | CCRF-CEM leukemia 96% | MOLT-4 leukemia 105%

Cc1ccc(S(=O)(=O)N2CCc3ccccc3CC2)cc1
inactive: SK-MEL-2 melanoma 80.9% | EKVX NSCLC 22% | SN12C renal 85.3% | UO-31 renal 70.2% | TK-10 renal 74.2% | ACHN renal 85.5% | CAKI-1 renal 78.7% | A498 renal 87.4% | MOLT-4 leukemia 80.5%

CC(C)CCN(CCCNc1c2c(nc3cc(Cl)ccc13)CCCC2)CCC(C)C
inactive: SK-MEL-2 melanoma 103% | EKVX NSCLC 54.4% | SN12C renal 71.6% | UO-31 renal 27.2% | TK-10 renal 78.1% | ACHN renal 92.4% | CAKI-1 renal 56.5% | A498 renal 59% | CCRF-CEM leukemia 61.6% | MOLT-4 leukemia 47%

CCCCOCC(=O)NC(NP(=O)(N(C)C)N(C)C)C(Cl)(Cl)Cl (stereo unspecified)
inactive: SK-MEL-2 melanoma 107% | EKVX NSCLC 98.1% | SN12C renal 110% | UO-31 renal 92% | TK-10 renal 134% | ACHN renal 143% | CAKI-1 renal 92.3% | A498 renal 118% | MOLT-4 leukemia 99.5%

CC(C)/C(=N/O)c1ccccc1
inactive: SK-MEL-2 melanoma 101% | EKVX NSCLC 102% | SN12C renal 102% | UO-31 renal 93.8% | TK-10 renal 104% | ACHN renal 107% | CAKI-1 renal 107% | CCRF-CEM leukemia 103% | MOLT-4 leukemia 94%

S=C(Cc1ccc(-c2ccccc2)cc1)N1CCOCC1
inactive: SK-MEL-2 melanoma 88.5% | EKVX NSCLC 95.4% | SN12C renal 99.8% | UO-31 renal 83.9% | TK-10 renal 99.7% | ACHN renal 98.4% | CAKI-1 renal 90.4% | A498 renal 82% | CCRF-CEM leukemia 91.8% | MOLT-4 leukemia 99.7%

Oc1[nH]c2ccccc2c1/C=c1/cc2c(c(-c3ccc(C(F)(F)F)cc3)n1)=Nc1ccccc1-2
inactive: SK-MEL-2 melanoma 55.3% | EKVX NSCLC 52.1% | SN12C renal 79.1% | UO-31 renal 56.1% | TK-10 renal 56.9% | ACHN renal 32% | CAKI-1 renal 48.4% | A498 renal 62.6% | MOLT-4 leukemia 29.6%

COc1cc(-c2n/c(=C\c3c(O)[nH]c4ccccc34)cc3c2=Nc2ccccc2-3)cc(OC)c1OC
active: A498 renal -16.3% | MOLT-4 leukemia -13.5%
inactive: SK-MEL-2 melanoma 35.6% | EKVX NSCLC 45.8% | SN12C renal 34.3% | UO-31 renal 33.9% | TK-10 renal 57.9% | ACHN renal 37.2% | CAKI-1 renal 29.5%

O=C(/C=C/c1nnc2n(Cc3ccccc3)c(=O)c3c4c(sc3n12)CCCC4)c1ccccc1
active: MOLT-4 leukemia -3.6%
inactive: SK-MEL-2 melanoma 107% | EKVX NSCLC 92.4% | SN12C renal 96.7% | UO-31 renal 80% | TK-10 renal 136% | ACHN renal 125% | CAKI-1 renal 44.6% | A498 renal 112%

CC1(C)CCc2cc(-c3ccn(S(=O)(=O)c4ccc(Cl)cc4)n3)ccc2O1
inactive: SK-MEL-2 melanoma 92.2% | EKVX NSCLC 54.5% | SN12C renal 72.8% | UO-31 renal 75.6% | TK-10 renal 77% | ACHN renal 89.4% | CAKI-1 renal 64.3% | A498 renal 70.8% | CCRF-CEM leukemia 64.2% | MOLT-4 leukemia 65.4%

COc1cc(/C=C/C(=O)c2cc(-c3ccc(F)cc3)ccc2O)cc(OC)c1OC
active: CCRF-CEM leukemia -3.16%
inactive: SK-MEL-2 melanoma 75.4% | EKVX NSCLC 53% | SN12C renal 74.3% | UO-31 renal 53.1% | TK-10 renal 108% | ACHN renal 76.8% | CAKI-1 renal 60.5% | A498 renal 81.8% | MOLT-4 leukemia 26.3%
